Test [1] in a line: compounds binding Alexa647 anti-His antibody – biochemical, small-molecule microarray, 635 nm fluorescence, artefact control for SMM control protein annotation, primary screen (AID 1128).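 Note: score merges feature fluorescence with signal-to-noise for each printed compound spot.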 Conditions: higher = more signal.
Test [2] concerns Human papillomavirus type 1a E7 protein (residues 1-88). Nature of the test: HPV1a E7 small-molecule binders, primary screen, biochemical, small-molecule microarray, residues 1-88, 635 nm (AID 1129). Conditions: small-molecule microarray binding, fluorescence 635 nm; higher = more signal.
Test [3] concerns the target Focal adhesion kinase 1 (Homo sapiens) (UniProt Q05397). Nature of the test: PTK2 protein binding on printed compound slides – biochemical, small-molecule microarray, 635/667 nm fluorescence, BSA, DTT, primary screen (AID 1130).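 Note: composite of spot emission at 667 nm and signal to noise over triplicate slides.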 The following applies: 635 nm fluorescence, higher = more signal.
Test [4] concerns Fibrinogen (Alexa647-labelled). As to the kind of experiment: Alexa647-fibrinogen binding to printed small molecules – biochemical, small-molecule microarray, 635/667 nm fluorescence, artefact control for SMM control-protein annotation, profiling panel (AID 1131).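 Note: z-score merges 667 nm fluorescence with per-spot signal-to-noise over triplicate slides.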 The following applies: fibrinogen-A647 binding fluorescence, higher = more signal.
The target in test [5] is Follistatin (Homo sapiens) (UniProt P19883). Nature of the test: FST protein binding to printed compounds – biochemical, small-molecule microarray, 635/667 nm fluorescence, primary screen (AID 1132). Conditions: 635 nm fluorescence, higher = more signal.
Follistatin (Homo sapiens), sequence (P19883 whole entry, looked up): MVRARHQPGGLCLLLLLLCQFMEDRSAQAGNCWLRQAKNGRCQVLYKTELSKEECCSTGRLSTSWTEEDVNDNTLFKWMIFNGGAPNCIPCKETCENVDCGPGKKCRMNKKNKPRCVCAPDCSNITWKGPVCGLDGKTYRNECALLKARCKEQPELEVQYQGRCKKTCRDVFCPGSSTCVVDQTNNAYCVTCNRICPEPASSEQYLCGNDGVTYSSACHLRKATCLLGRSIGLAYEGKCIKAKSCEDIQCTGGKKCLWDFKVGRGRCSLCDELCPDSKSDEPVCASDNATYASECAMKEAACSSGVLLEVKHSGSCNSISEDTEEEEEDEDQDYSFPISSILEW
For test [6], the target named is Fibroblast growth factor 2 (Homo sapiens) (UniProt P09038). As to the kind of experiment: basic fibroblast growth factor binding to printed compounds – biochemical, small-molecule microarray, 635/667 nm fluorescence, primary screen (AID 1133). Conditions: FGF2, fluorescence 635/667, higher = more signal.
Fibroblast growth factor 2 (Homo sapiens), sequence (P09038 whole entry, looked up): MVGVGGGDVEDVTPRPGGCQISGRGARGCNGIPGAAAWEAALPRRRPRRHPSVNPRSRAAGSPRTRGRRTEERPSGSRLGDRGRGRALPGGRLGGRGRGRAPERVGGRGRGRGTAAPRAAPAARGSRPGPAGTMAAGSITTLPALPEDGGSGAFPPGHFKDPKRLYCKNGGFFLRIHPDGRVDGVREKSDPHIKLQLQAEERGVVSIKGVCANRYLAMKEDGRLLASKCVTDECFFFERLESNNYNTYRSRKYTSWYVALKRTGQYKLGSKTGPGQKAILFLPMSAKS
The nature of test [7]: JC-1 mitochondrial potential readout, lung cancer cells – cell-based, A549, JC-1 fluorescence, basal, 24 h, 100 nL, profiling panel (AID 1138).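 Note: A549 lung adenocarcinoma cells under basal conditions with no added stimulus; test concentration not given here.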 The following applies: higher = more signal.
A further test deals with Lefty1. As to the kind of experiment: Lefty1 protein binding to printed compounds – biochemical, small-molecule microarray, 635/667 nm fluorescence, primary screen (AID 1139). Conditions: fluorescence 635/667, higher = more signal.
For test [8], the system named is wheat germ agglutinin (Triticum aestivum), Alexa647-labelled. Nature of the test: Alexa647-WGA lectin binding to printed small molecules – biochemical, small-molecule microarray, 635/667 nm fluorescence, artefact control for SMM control-protein annotation, profiling panel (AID 1140).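 Note: score merges 667 nm feature emission with signal to noise over triplicate slides.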 The following applies: WGA-A647 binding, 635 nm fluorescence, higher = more signal.

In test [9] the target is Luciferin 4-monooxygenase (Photinus pyralis) (UniProt P08659). As to the kind of experiment: inhibition of purified Photinus pyralis luciferase – biochemical, luminescence, purified enzyme, 2006 set, primary screen (AID 1141).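 Note: cell-free assay with purified firefly luciferase at 100 ng per well in PBS; test concentration not given here.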 The following applies: purified firefly luciferase, SteadyGlo luminescence, 30 min; higher = more signal, called active from +8 up or from −8 down.
Luciferin 4-monooxygenase (Photinus pyralis), sequence (P08659 whole entry, looked up): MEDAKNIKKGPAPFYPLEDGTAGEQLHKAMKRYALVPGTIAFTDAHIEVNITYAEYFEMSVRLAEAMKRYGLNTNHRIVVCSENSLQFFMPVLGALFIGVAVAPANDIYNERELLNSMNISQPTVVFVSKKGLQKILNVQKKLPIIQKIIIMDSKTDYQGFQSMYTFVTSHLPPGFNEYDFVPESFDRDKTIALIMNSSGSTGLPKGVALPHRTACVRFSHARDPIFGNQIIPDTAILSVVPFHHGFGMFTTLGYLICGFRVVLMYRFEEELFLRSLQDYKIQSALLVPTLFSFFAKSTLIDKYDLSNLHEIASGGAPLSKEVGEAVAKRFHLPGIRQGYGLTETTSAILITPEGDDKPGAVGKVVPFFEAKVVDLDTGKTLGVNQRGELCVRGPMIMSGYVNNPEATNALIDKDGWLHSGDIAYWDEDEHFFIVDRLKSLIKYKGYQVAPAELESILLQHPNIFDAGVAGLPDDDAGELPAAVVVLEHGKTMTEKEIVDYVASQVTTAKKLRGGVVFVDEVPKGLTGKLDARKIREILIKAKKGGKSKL

Structures are written as SMILES. Activity calls are given as the source filed them.

Focal adhesion kinase 1 (Homo sapiens), sequence (Q05397 whole entry, looked up): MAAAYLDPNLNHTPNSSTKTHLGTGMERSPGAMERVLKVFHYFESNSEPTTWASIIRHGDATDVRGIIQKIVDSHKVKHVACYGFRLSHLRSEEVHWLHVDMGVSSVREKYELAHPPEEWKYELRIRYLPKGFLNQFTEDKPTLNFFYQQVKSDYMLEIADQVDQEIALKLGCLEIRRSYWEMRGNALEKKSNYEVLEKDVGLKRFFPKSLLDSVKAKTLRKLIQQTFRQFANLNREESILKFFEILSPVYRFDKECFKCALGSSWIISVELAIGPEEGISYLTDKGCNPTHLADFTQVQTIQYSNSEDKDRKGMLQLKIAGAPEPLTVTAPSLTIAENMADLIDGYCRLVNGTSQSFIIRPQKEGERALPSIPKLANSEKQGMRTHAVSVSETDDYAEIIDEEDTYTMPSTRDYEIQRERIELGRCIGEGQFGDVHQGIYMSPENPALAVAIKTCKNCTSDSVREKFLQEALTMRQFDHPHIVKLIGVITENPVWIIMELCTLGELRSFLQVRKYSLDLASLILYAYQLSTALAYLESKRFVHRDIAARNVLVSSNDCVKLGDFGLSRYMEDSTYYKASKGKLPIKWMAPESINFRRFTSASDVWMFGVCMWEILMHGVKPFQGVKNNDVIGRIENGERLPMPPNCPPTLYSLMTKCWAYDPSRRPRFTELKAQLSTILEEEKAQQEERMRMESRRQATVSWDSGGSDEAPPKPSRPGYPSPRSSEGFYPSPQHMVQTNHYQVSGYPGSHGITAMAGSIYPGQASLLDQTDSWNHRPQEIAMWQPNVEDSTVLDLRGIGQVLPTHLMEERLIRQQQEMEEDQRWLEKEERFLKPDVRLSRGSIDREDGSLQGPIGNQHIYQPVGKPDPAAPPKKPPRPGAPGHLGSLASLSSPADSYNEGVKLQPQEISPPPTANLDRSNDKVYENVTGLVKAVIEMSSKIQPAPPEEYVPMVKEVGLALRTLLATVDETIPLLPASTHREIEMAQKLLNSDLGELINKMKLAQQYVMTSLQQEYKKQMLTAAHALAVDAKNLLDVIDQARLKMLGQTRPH

For `C=CCOC(=O)[C@@H]1[C@H]2C(=O)O[C@H](c3ccccc3)[C@H](c3ccccc3)N2[C@H](c2ccc(OCCOC(=O)[C@H]3C[C@H]4C(=O)NCC(=O)N4[C@H]3c3ccc(O)cc3)cc2)[C@@]12C(=O)Nc1ccc(I)cc12`, the composite z-score in test [1] worked out at 1.24; in test [2], 1.19; in [3], 0.701; in test [4], 0.732; in [5], 1.27; in [6], 1.39. Moreover, the composite z-score with Lefty1 was found to be 1.06; in [8], 0.665. For the same compound, the z-score in test [7] is -1.1; in test [9] it was -0.483 (inactive).
As to `COC(=O)[C@@]1(Cc2ccc(F)cc2)[C@H]2c3cc(C(=O)N4CCCC4)n(CCO)c3C[C@H]2CN1C(=O)c1ccccc1`, the composite z-score was 0.896 in [1]; 1.05 in test [2]; 1.51 in test [3]; -2.15 in test [4]; -0.212 in [5]; -0.862 in test [6]. The composite z-score in the test on Lefty1 is -0.0322; in [8], 0.0962. In addition, the figures for the z-score in [7] and in [9] were 1.44 and 1.74 (inactive), respectively.
Regarding `CC(C)CNC(=O)[C@@H]1c2ccccc2C(=O)N(C(C)C)[C@H]1c1ccc(CO)cc1`, the composite z-score in test [1] is -0.306; in [2], -0.341; in test [3] it was -0.155; in [4] it was -1.18; in test [5], 0.659; in test [6], 0.427. In addition, the figures for the composite z-score (in the test on Lefty1; in test [8]) were -0.481 and 0.775, respectively. The z-score in test [7] was 0.484; in test [9] it was -0.207 (inactive).
Take `O=C1NC(=O)C2C1C=CC(C(O)c1cccc(O)c1)N2Nc1ccc(Cl)cc1Cl` (stereo not given): the composite z-score in test [1] was 0.33; in test [2], -0.0332; in test [3] it was 0.263; in [4], -0.348; in test [5], -0.127; in test [6], 0.0853. The composite z-score was -0.317 in the test on Lefty1 and 0.447 in test [8]. Besides, the z-score in test [7] was -0.812; in test [9], -0.259 (inactive).
Turning to `COC(=O)[C@@]1(CCC(=O)OC(C)(C)C)N=C(c2ccc(OCCCO)cc2)O[C@H]1c1ccccc1CN=[N+]=[N-]`, the composite z-score was 0.656 in [1]; 0.0163 in test [2]; -0.0599 in test [3]; 0.0201 in [4]; 0.663 in test [5]; 0.442 in test [6]. Moreover, the figures for the composite z-score (in the test on Lefty1; in test [8]) were -0.756 and 0.249, respectively. Moreover, the results for the z-score in [7] and in [9] were 0.895 and -0.488 (inactive), respectively.
On to `C=CC[C@]1(C(=O)OC)N=C(c2ccc(OCCCO)cc2)O[C@H]1c1ccccc1N=[N+]=[N-]`, for which the composite z-score in [1] was 3.65; in [2] it was 1.21; in [3], 1.01; in [4] it was 0.266; in [5], 1.43; in test [6], 1.78. Also, the composite z-score in the test on Lefty1 stood at 1.12; in [8], 0.291. For the same compound, the z-score was -0.674 in [7] and -11 (active) in test [9].
Take `CC(C)C[C@@H]1NC(=O)[C@@]23C(=O)N[C@@H](Cc4ccccc4)C2[C@H](C)[C@@]2(C)O[C@H]2C3/C=C/C/C=C\CNC(=O)[C@@H](CC(C)C)NC1=O` (stereo not given in full): the composite z-score in test [1] is 0.455; in test [2] it was 0.409; in [3], -0.0559; in test [4] it was 0.928; in [5] it was 0.797; in test [6] it was 0.963. The composite z-score in the test with Lefty1 is 0.84; in test [8], 0.393. For the same compound, the z-score in [7] was 0.102; in [9] it was -1.23 (inactive).
With `CC(=O)c1ccc(C(O)C2C=CC3C(=O)N(C)C(=O)C3N2NC(=O)OC(C)(C)C)cc1` (stereo not given), the composite z-score in test [1] was 0.777; in test [2] it was 1.23; in [3] it was 1.54; in test [4], 1.05; in [5], 0.046; in test [6] it was 0.14. Also, the composite z-score in the test on Lefty1 amounted to 0.337; in test [8] it was 1.34. The z-score was -0.082 in test [7] and -0.068 (inactive) in [9].
On to `CC(C)C(=C=CC[C@@H](O)c1cccc(OCCO)c1)CCO`, for which the composite z-score in [1] is 0.241; in test [2] it was 0.0895; in test [3], -0.0966; in test [4], 0.236; in [5], 1.14; in test [6], 1.61. In addition, the composite z-score in the test on Lefty1 was 0.524; in [8], 0.271. Besides, the z-score is 0.265 in [7] and -0.852 (inactive) in test [9].
`CCCC=C(CCC)[C@@H](NC(=O)c1ccco1)c1ccc(C(=O)OC)cc1`: the composite z-score in test [1] was 1.24; in test [2], 1.26; in [3], 0.601; in test [4], 0.984; in test [5], 0.649; in [6], -0.181. Moreover, the composite z-score worked out at 0.119 with Lefty1 and 1.31 in test [8]. For the same compound, the z-score is -1.67 in test [7] and 2.66 (inactive) in test [9].
For the compound `O=C1O[C@@H](c2ccccc2)[C@@H](c2ccccc2)N2[C@@H](c3ccc(O)cc3)[C@]3(C(=O)Nc4ccc(C#CC5=CCCCC5)cc43)[C@@H](C(=O)N3CCCCCCC3)[C@H]12`, the composite z-score is 1.22 in test [1]; 1.06 in [2]; 0.277 in test [3]; 0.836 in test [4]; 1.4 in test [5]; 1.19 in [6]. Moreover, the composite z-score is 1.29 with Lefty1 and 1.32 in [8]. In addition, the z-score in [7] was 1.26; in test [9] it was -3.18 (inactive).
`CCOC(=O)C1=CCC(c2cc3ccccc3[nH]2)N(S(=O)(=O)c2ccccc2[N+](=O)[O-])C1` (stereo not given): the composite z-score in test [1] is 0.584; in test [2], 1.2; in [3] it was 0.501; in test [4], 0.0547; in test [5], 0.574; in [6], -0.103. For the same compound, the composite z-score in the test on Lefty1 was found to be 0.306; in [8], 0.896. In addition, the results for the z-score in test [7] and in test [9] were 1.05 and -0.0781 (inactive), respectively.
As to `CC(C)C(=C=CC[C@@H](O)c1ccccc1OCCO)C[C@@H](O)c1cc(Cl)cc(Cl)c1O`, the composite z-score is 1.46 in test [1]; 1.23 in test [2]; -0.14 in test [3]; 0.88 in [4]; 1.38 in test [5]; 0.964 in test [6]. The composite z-score came out at 1.58 in the test with Lefty1 and 0.54 in test [8]. Further, the z-score is -1.35 in test [7] and -1 (inactive) in [9].
Take `NC(=O)N1C(=O)C2C(C1=O)C1C=C(CCCO)C2C(c2ccc(CN3CCCC3)cc2)N1Cc1cccc(OC(F)(F)F)c1` (stereo not given): the composite z-score in test [1] came to 0.22; in test [2], 0.429; in [3], 0.102; in test [4] it was 0.33; in [5], 1.05; in test [6], 0.532. Further, the composite z-score turned out to be 1.38 with Lefty1 and 0.0168 in [8]. The z-score was 1.39 in test [7] and -0.84 (inactive) in [9].
In the case of `CCOC(=O)C[C@H]1[C@H](OC(=O)c2ccc(-c3ccccc3)cc2)[C@@H](NC(=O)CC(C)C)c2cc(OCCCO)ccc2N1C(=O)Cc1ccc(OC)cc1`, the composite z-score is -0.283 in [1]; 0.686 in [2]; 0.0381 in test [3]; 0.54 in test [4]; -0.195 in [5]; 0.0007 in [6]. In addition, the composite z-score in the test with Lefty1 was -0.276; in test [8], 0.535. Also, the z-score in test [7] is 0.598; in test [9] it was 0.491 (inactive).
Take `C=CCC(OC(C)=O)[C@@H]1[C@@H](N(Cc2ccc(-c3ccccc3)cc2)C(=O)c2cccc3ccccc23)c2cc(OCCCO)ccc2N1C(=O)c1ccc2ccccc2c1` (stereo not given in full): the composite z-score in test [1] is -0.173; in test [2] it was 0.216; in [3], 0.529; in [4], 0.728; in test [5], 0.424; in test [6], -0.198. In addition, the composite z-score in the test with Lefty1 is 0.243; in test [8] it was 0.104. Moreover, the z-score in test [7] is 0.248; in test [9] it was 0.209 (inactive).
